Compounds with a hit are over-represented: about 3.4% of the library has one in this group of screens.
PP5 primary: blocks human protein phosphatase 5 activity. AID 1987. P53041. purified PP5c, OMFP substrate fluorescence. actives 0.18% (n = 320,000). inhibition, % at 6.7 µM;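 active means inhibition above the campaign's mean inhibition across all tested compounds plus 3 SD, cut at about 9.5% in these data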;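 further: 0% = DMSO only and 100% = 100 µM cantharidin control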
pPAFAH inh: pPAFAH (human) enzyme inhibition; Q13093; recombinant pPAFAH, FP-rhodamine probe fluorescence polarization; inhibition, % at 3.39 µM; actives 1.5% (n = 330,000);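 active means inhibition above the mean inhibition across the screen plus 3 SD, cut at about 25% in these data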;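 further: inhibitors block binding of the rhodamine activity-based probe so polarization drops; 0% = enzyme with DMSO and 100% = wells lacking pPAFAH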
Target sequence (Q13093 whole entry, looked up): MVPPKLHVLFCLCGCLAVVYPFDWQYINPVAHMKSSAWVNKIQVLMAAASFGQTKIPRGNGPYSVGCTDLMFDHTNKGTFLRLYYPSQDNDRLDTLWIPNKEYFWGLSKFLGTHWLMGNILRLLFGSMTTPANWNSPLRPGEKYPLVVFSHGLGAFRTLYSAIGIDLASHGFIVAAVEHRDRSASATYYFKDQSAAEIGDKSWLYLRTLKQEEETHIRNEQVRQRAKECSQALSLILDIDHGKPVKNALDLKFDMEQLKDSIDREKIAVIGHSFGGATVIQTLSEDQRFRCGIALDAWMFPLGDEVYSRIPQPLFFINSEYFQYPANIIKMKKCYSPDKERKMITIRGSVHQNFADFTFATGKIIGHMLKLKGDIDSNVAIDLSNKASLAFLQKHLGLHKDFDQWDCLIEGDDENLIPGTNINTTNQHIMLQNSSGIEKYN
PP1 inh: blocks human PP1-alpha phosphatase, a PP5 counter-screen | P62136 | purified PP1alpha, OMFP fluorescence | inhibition, % at 6.7 µM | actives 0.9% (n = 320,000) | AID 2235;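 active means inhibition above the mean inhibition of all tested compounds plus 3 SD, computed separately for each screening campaign, cut at about 15% in these data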
PAFAH2 FP inh: PAFAH2 (human) inhibition; Q99487; actives 0.99% (n = 340,000); recombinant PAFAH2, FP-rhodamine activity probe, fluorescence polarization; inhibition, % at 3.39 µM; AID 492956;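 active means inhibition above the mean over all tested compounds plus 3 SD, cut at about 30% in these data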;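 further: inhibitors block probe labeling of enzyme so polarization drops; 0% = enzyme with DMSO and 100% = wells lacking PAFAH2 protein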
PAFAH1B2 FP inh: blocks human PAF acetylhydrolase 1b catalytic subunit 2; P68402; recombinant PAFAH1B2, FP-rhodamine activity probe, fluorescence polarization; inhibition, % at 3.39 µM; actives 1.2% (n = 340,000); AID 492953;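 active means inhibition above the mean of all tested compounds plus 3 SD, cut at about 24% in these data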;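 further: 0% = enzyme with DMSO and 100% = wells lacking PAFAH1B2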
PAFAH1B3 inh: inhibitors of human PAFAH1B3 | Q15102 | recombinant PAFAH1B3, FP-rhodamine probe, fluorescence polarization | inhibition, % at 3.39 µM | actives 0.28% (n = 340,000) | AID 492972;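 active means inhibition above the screen-wide average of all tested compounds plus 3 SD, cut at about 25% in these data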;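 further: 0% = enzyme with DMSO only and 100% = wells lacking PAFAH1B3 protein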
Numbers without * were called inactive.

For O=[N+]([O-])c1ccc2c(c1)nc(CO)n2Cc1ccccc1 the results were PP5 primary 1, pPAFAH inh 0, PP1 inh 0, PAFAH2 FP inh -2, PAFAH1B2 FP inh 1 and PAFAH1B3 inh 4.
For COc1ccc(CN2CCN(Cc3ccc(Br)cc3)CC2)c(OC)c1OC the results were PP5 primary 0, pPAFAH inh 3, PP1 inh 2, PAFAH2 FP inh 8, PAFAH1B2 FP inh 9 and PAFAH1B3 inh 11.
For CCOC(=O)C1CCN(c2c(Nc3ccc(C)c(C)c3)c(=O)c2=O)CC1 the results were PP5 primary 1, pPAFAH inh 10, PP1 inh 0, PAFAH2 FP inh 11, PAFAH1B2 FP inh 3 and PAFAH1B3 inh 8.
`CC(=O)Nc1ccc2c(c1)Cc1cc(N3C(=O)C=CC3=O)ccc1-2` gave PAFAH2 FP inh -23, PAFAH1B2 FP inh -6 and PAFAH1B3 inh -12.
Screening CC(C(=O)Nc1cccnc1)N1C(=O)c2ccccc2C1=O (configuration not stated) returned PP5 primary -3, pPAFAH inh 0, PP1 inh -7, PAFAH2 FP inh 13, PAFAH1B2 FP inh 2 and PAFAH1B3 inh 3.
O=C(Nc1ccnn1C1CCN(CCCC2CCCC2)CC1)c1ccccc1Cl was read as PP5 primary 0, pPAFAH inh 3, PP1 inh 0, PAFAH2 FP inh -1, PAFAH1B2 FP inh 4 and PAFAH1B3 inh 8.
For Cc1nn(-c2ccccc2)c(Cl)c1CN(C(=O)CCl)c1ccc(Cl)cc1 the results were PP5 primary 1, pPAFAH inh 4, PP1 inh 3, PAFAH2 FP inh 2, PAFAH1B2 FP inh 41* and PAFAH1B3 inh 0.
Screening CC(=O)Nc1ccc(NC(=O)C(C)Oc2ccccc2C(=O)NCc2ccccc2)cc1 (configuration not stated) returned PP5 primary 2, pPAFAH inh 1, PP1 inh -1, PAFAH2 FP inh -5, PAFAH1B2 FP inh 5 and PAFAH1B3 inh 5.
For O=c1[nH][nH]c(C(F)(F)F)c1C=Nc1ccccc1 the results were PP5 primary -1, pPAFAH inh 1, PP1 inh -3, PAFAH2 FP inh 2, PAFAH1B2 FP inh 7 and PAFAH1B3 inh 7.
Screening O=C(CN1CCN(S(=O)(=O)c2ccc(Cl)cc2)CC1)NC1CC1 returned PP5 primary 2, pPAFAH inh -4, PP1 inh -3, PAFAH2 FP inh 0, PAFAH1B2 FP inh 29* and PAFAH1B3 inh -3.
C#CCOCCOCCOCCNc1nc(N2CCN(C(=O)CCCCCCCCCCNC(=O)[C@H](CO)n3cc(CCCSC)nn3)CC2)nc(N2CCN(C(=O)CCCCCCCCCCNC(=O)[C@H](CCCCN)n3cc(C[C@@H](C)CC)nn3)CC2)n1 was read as PP5 primary 5, pPAFAH inh 1 and PP1 inh 51*.
Screening Nn1c(SCC(=O)Nc2cccc(Br)c2)nnc1C1CC1 returned pPAFAH inh 8, PAFAH2 FP inh -2, PAFAH1B2 FP inh 6 and PAFAH1B3 inh 5.
For Cc1ccc(S(=O)(=O)Nc2ccc(Cl)cc2C(=O)c2ccccc2)cc1 the results were PP5 primary -1, pPAFAH inh -1, PP1 inh 1, PAFAH2 FP inh 6, PAFAH1B2 FP inh 27* and PAFAH1B3 inh 6.
For CCCC(=O)Nc1nc(C)c(-c2csc(Nc3cc(OC)ccc3OC)n2)s1 the results were PP5 primary 4, pPAFAH inh 29*, PP1 inh 1, PAFAH2 FP inh 7, PAFAH1B2 FP inh 12 and PAFAH1B3 inh 15.
For Cc1ccccc1C(=O)N/N=C/c1ccc([N+](=O)[O-])s1 the results were PP5 primary 0, pPAFAH inh 10, PP1 inh -2, PAFAH2 FP inh 10, PAFAH1B2 FP inh 3 and PAFAH1B3 inh 11.
